The whole screen tested about 31,000 sequences, of which about 1,400 (4.5%) were called active. Many of the other results were omitted from the sample, so actives are more common in it than they were. Unmarked numbers belong to inactive results.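 Rule for the calls: active = median seed-adjusted z-score above 1 or below -1; inactive = the rest.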

The test in a line: Novel Modifiers of Survival Motor Neuron (SMN) Protein: Gene Identification via Genome-wide siRNA Screen.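 Note: luminescence tracks full-length SMN protein made from the SMN2 reporter.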 Particulars: HEK293T SMN2-luciferase reporter, siRNA knockdown, 72 h; actives lie on both sides. A digest of the protocol:
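HEK293T cells stably carrying an SMN2 promoter/splicing cassette–luciferase reporter were reverse-transfected with 1 pmol siRNA per well (druggable-genome library, 3 siRNAs per gene) and grown 72 h at 37 °C. Luminescence, normalized to negative-control siRNA and log10-transformed, was scored as MAD.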
In general terms: In a reporter assay the amount or activity of a reporter protein is the signal.
With GUAGGUGAGUGGAAAUUCATT against DRD2, the median seed-adjusted z-score is -0.0273.
The result for AGCCCGUGAUGUACACGUATT against COL8A1 reads -0.848.
For the sequence CCACCUAUUUGCACAAGGATT against POMT2, the median seed-adjusted z-score is -0.614.
Turning to GGGUAACCACUGACAUUCATT against SUPT5H, the median seed-adjusted z-score was -4.02 (active).
The result for ACCCUGCUAUACUCCCUAUTT against MAPKAPK3 reads -0.506; that for GAUCGAAUCUUUAAGGUCUTT against EIF2C1, 0.215; that for CAACUGCAAGAGGACUGUATT against SLC10A4, 0.069.
The result for GAAGUUCGGUCGAACCACATT against CST5 reads 0.466; that for UGGAGAGACUUAUCCAAGATT against CKMT1B, -0.929; that for GUACAGGCCCUACAUCAUUTT against LRP5, -1 (active).
The result for GAAGCUUGAGGAACACGAATT against GOLGB1 reads 0.0851; that for AGGCCUUUCUGGGACCUUATT against ZP4, 0.0498; that for CCGCCUUUCAAGAACGUAATT against IARS, -0.198.
As for ACCGUAUUCCUAUAUCUCATT against FOXA3, the median seed-adjusted z-score is 0.128.
The result for CACUAGGAAUCACACCGUUTT against TINAG reads 0.374; that for GGGUCUUCAUGAUUGGUGUTT against SLC44A5, 0.179.
Take AAAUCUCAAUGGUCGCUAUTT against FCN3: the median seed-adjusted z-score is -0.112.
The result for GCAUCGCUGUUACCCAUCUTT against CCRN4L reads -0.572; that for GGAAAGAACUACCUCCUGATT against TREH, 0.396; that for UCAUCUUCAUCGACCGGAATT against AGPAT1, -1.38 (active).
The result for GGACUACAGUAUACAUUGUTT against PCDH24 reads 0.345.
As for GGACCAGACAACGAACUGATT against RNF135, the figure is 0.581; as for AGAUAAGGAUGAAUUGAUATT against KLRB1, -0.44.
For UCACAGUCACAUACAGAGATT against SNRPD3, the median seed-adjusted z-score was -2.69 (active).
For CGGAUAUUCCUGAACGCAATT against MARK3, the median seed-adjusted z-score is 0.271.
The result for AUACAUCAAAGAUUAGUAATT against NTS reads 0.518; that for CCCAGGAACUGCUAACGAATT against SETMAR, 0.191.
As for GCAAGUUGGAAGACCGGAATT against XPO5, the median seed-adjusted z-score was -0.031.
Take CAAGCCCUCUGAAACAGUUTT against ADRA1A: the median seed-adjusted z-score is -1.06 (active).
The result for GGAAGAUCGAAAGUGCGAATT against GZMB reads -0.0378; that for GAAUCAAGACAAACCCGAATT against TTN, 0.872.
Consider CCUCCAUGUCCAACCCAUATT against FOSL2, for which the median seed-adjusted z-score is -0.372.
As for GGAUAUAACGAGAAUGUCUTT against MED27, the figure is -1.62 (active).
As for AGAAAUUGGUGUUCAGAAUTT against GTF2F2, the figure is -1.14 (active); as for CCCAGACUCUAGAUAGACATT against SULT1C3, -0.731; as for GCAUCAUUGAAGGACUAGATT against HEY1, -0.023.
The result for GGUUAUCGACGACAGCAGATT against AGAP3 reads 0.554; that for GGGAAAAGCUUGACGAUUATT against RNF139, 0.175; that for GUGCGAAAGAGAAUCUUAATT against SPIRE1, 0.336.
As for CUUUGUCAGAGAUCACUUATT against PIPOX, the median seed-adjusted z-score was 1.06 (active).
The result for CUUCCGUUAUGAUACAGAATT against GABRA2 reads -0.272.
For the sequence GCUCAGCUCUGGUACUUUATT against GTF2H4, the median seed-adjusted z-score is -0.261.
The result for ACAAGGACUAUUACAGAUATT against PLA2G2D reads 0.361; that for CAGUGUUCCUAUUAGAUGATT against LONP2, 1.52 (active); that for GAAUCACCAUUUAAGUGCATT against PDE1C, 0.157.
As for CAUUCUGUGGUGAAACAUUTT against SCLY, the figure is 0.00396.
The result for CAAGCUUGUUAACAUCAAATT against NPVF reads 0.588; that for GCAGCACGAAGGAUACUGATT against ABCA4, -1.09 (active); that for GCUUUCUACAAGUAUAAGATT against ERO1LB, 0.565.
On to CCAUGGAUAUGGAAACCCATT against ALPK3, for which the median seed-adjusted z-score was 0.365.
Consider CCCUGAUCCUAUAGCUAUUTT against ART4, for which the median seed-adjusted z-score was -0.0808.
Consider GCUUCACCCUGGCUAGAAATT against ECHDC2, for which the median seed-adjusted z-score is -0.0827.
In the case of CGCCUCCAGUUUUAACUCUTT against POU2F3, the median seed-adjusted z-score is -1.53 (active).
In the case of GGCGAUUAGGAAACAUGAATT against PRKX, the median seed-adjusted z-score was 0.0341.
As for CCAGAGUCCUGUUCGAUUUTT against USP30, the figure is -0.646.
For CCAUCGUCAUGGUUACCAATT against PTPRA, the median seed-adjusted z-score was -0.438.
As for CGACUCCGGAGGAUUGAAATT against GSX2, the figure is -0.621; as for CAGCAAACCUUUGACCAGATT against U2AF2, 2.14 (active).
As for GGAAUUCCGUAAAAGCAUUTT against HOXC13, the figure is -0.318; as for AGACAAUCGUCAUGCAAUUTT against CDC37, 0.
As for GGCAUCCGCUUGUACUACATT against DBH, the median seed-adjusted z-score is 0.337.
With AGACCUACACGGUACGCGUTT against THAP11, the median seed-adjusted z-score was -1.36 (active).
As to GGAAGGCUCCAAACGGAAATT against PBRM1, the median seed-adjusted z-score was -0.118.
In the case of ACUCCAUCCUGAACCCUCATT against USP49, the median seed-adjusted z-score was 0.549.
As for GGAACACUUUCUCUCUAGATT against NOD2, the figure is 0.129; as for CAUCACCUAUUGGAUCCAATT against MMP9, -1.15 (active); as for GGGUCAAGAUCGAGGAUAATT against MYOM3, -0.012.
As for CGGAUGCACAAGCUAAAUATT against BHLHA15, the figure is -0.199; as for GUAGGACCCUAAUAUCGAUTT against TEP1, -0.495; as for GAGUCACAGUCGUUAUUCUTT against CNOT4, -0.116.
As for GGUUACAAGCGGUUUGGUATT against COLEC12, the figure is -1.04 (active); as for AGAAGUUCAUGGUCGGAGATT against SULT1A1, -0.26.
Regarding CAUUCGCUCUGGUACUUAUTT against CRYZ, the median seed-adjusted z-score is -0.809.
As for CCAUGAGUGUGACUCUCAATT against ZNF599, the figure is 0.0896.
Take GAGUGGAAGUUAUCUGUCATT against WBSCR22: the median seed-adjusted z-score was -0.21.
Regarding CAGAUUGUCUGAUUCGAUUTT against TRIP11, the median seed-adjusted z-score is 0.333.
As for GGGCAGAUGACACCUUUGATT against TCEB2, the figure is 1.28 (active); as for UGUGGAUCUGCUUACCAAATT against ZFAND2B, 0.
As for GCAGGUACAUCUCGCCUGATT against ENO1, the figure is 0.0766; as for CGAUUAGUGUCAAAGGCUUTT against MMP7, 0.0315.
As for CGGCACAUCCUGCUUUGUUTT against ZNF213, the figure is 1.37 (active).
For the sequence GCUCAGAUGUUAUUCGGGATT against SKIV2L, the median seed-adjusted z-score is 0.209.
The result for GCUGGUCCCUUGGAUAAGATT against MED1 reads -0.855.
On to GGAAGGUGAUUGAUCCUAATT against HNRNPD, for which the median seed-adjusted z-score is 0.504.
As for GCAAUUACAGGCUAGUGAATT against AKAP9, the figure is -1.22 (active).
On to CACCAGCGACGGGAUCUUATT against RHOBTB2, for which the median seed-adjusted z-score was -0.139.
As for GACCUGUCACAGAACCAGATT against VASN, the figure is 0.213; as for GACCGGAUAUGGGCUAUAATT against NEK7, 0.
The result for GACACCUUCUUAGACGAUATT against AMPD1 reads 0.378.
Take GGUUAGACAUCAGUCCUUUTT against DHX15: the median seed-adjusted z-score is 1.36 (active).
As for GCAGUAAUAUUUAUCUCUUTT against SUCNR1, the figure is 0; as for GAUGGAUCUUUACAGUUGATT against METTL4, 0.244.
As for GAACUAAUCCUGUUCAACATT against ATXN3, the median seed-adjusted z-score was 0.04.
The result for GGAUCGAGGAAAUAACAAUTT against DDX42 reads -2.13 (active); that for GCUGCGAAAGGAUCUCAAATT against UBE3B, 0.0972; that for GCACUACUCCGAGAAGUUATT against NEK6, -0.674.
The result for CUCACCUACUGGAACCUGATT against ZBED4 reads -0.553; that for GUGCUUUGGUGGUACUAUUTT against ELOVL2, -0.456.
Take CAGACUUAUUACUAGAUGATT against PRDX5: the median seed-adjusted z-score was -0.0386.
With CCAUCUCCUACAUCGCCGATT against APBA2, the median seed-adjusted z-score is 1.66 (active).
Take GCCGAGCUCUUUAUCCUCUTT against TRHDE: the median seed-adjusted z-score was 0.429.
The result for GAAAUACCCUCACAUGUUATT against LSM2 reads -1.48 (active).
Consider GCUACUAUGCUGAAGAUCATT against CDH18, for which the median seed-adjusted z-score is 0.21.
On to GGUAUAAACGCGUCCAGCATT against MAFB, for which the median seed-adjusted z-score was 0.674.
As for AAACGAUGUUGAUGUCCAATT against ATP6V1E1, the figure is -0.312; as for CCCUCUCAGUACUACGCUATT against ZMYND10, 0.255; as for GGAAUAGAACAAUUGAAAATT against ZDHHC3, 0.229.
As for AGUACAUCGCGGAUCUGUATT against RCN3, the figure is -2.44 (active).

Source of the values: PubChem BioAssay AID1347426 (Functional Genomics Laboratory (NCATS/FGL), 2020).
